Test [1] addresses Phospholipid hydroperoxide glutathione peroxidase GPX4 (Homo sapiens) (UniProt P36969). Kind of test: Primary qHTS Assay for Inhibitors of Recombinant Selenoprotein Glutathione Peroxidase 4 (GPX4) (AID 1845192). Further: nearly all actives have a fitted effect of over 65% in size. Further: potency means the concentration at half of the fitted maximal effect. On activity change, negative = inhibition: series mostly up to about 50 µM; on the % scale 0 is the no-effect control and ±100 the full control effect. The method in brief:
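NADPH consumption followed by fluorescence at 340/450 nm, t=0 and after 15 min at room temperature. Reaction started with cumene hydroperoxide (0.5 mM final) after 30 min compound–GPX4 preincubation; final 200 nM GPX4, 100 nM GR, 1 mM GSH, 0.5 mM NADPH.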
(qHTS replaces the single test concentration by a dilution series.)

For test [2], the target named is Glutathione peroxidase 1 (Homo sapiens) (UniProt P07203). Kind of test: Primary qHTS Assay for Inhibitors of Recombinant Selenoprotein Glutathione Peroxidase 1 (GPX1) (AID 1845191). Further: nearly all actives have a fitted effect of over 65% in size. On activity, negative = inhibition: on the % scale 0 is the no-effect control and ±100 the full control effect. In a few lines: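 NADPH consumption tracked by fluorescence at 340/450 nm between t=0 and t=15 min, room temperature. Final mix: 10 nM GPX1, 100 nM glutathione reductase, 1 mM GSH, 0.5 mM NADPH, 0.5 mM cumene hydroperoxide, 0.01% BSA; 30 min compound–enzyme preincubation.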
Chain of Glutathione peroxidase 1 (Homo sapiens) (P07203 whole entry, looked up): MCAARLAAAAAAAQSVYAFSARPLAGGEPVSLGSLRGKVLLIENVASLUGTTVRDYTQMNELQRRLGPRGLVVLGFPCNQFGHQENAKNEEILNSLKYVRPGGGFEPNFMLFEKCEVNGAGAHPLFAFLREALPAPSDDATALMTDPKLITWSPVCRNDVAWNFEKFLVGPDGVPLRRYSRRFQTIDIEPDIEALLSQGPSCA

In test [3] the target is Luciferin 4-monooxygenase (Photinus pyralis) (UniProt P08659). In words: Primary firefly luciferase (FLuc) qHTS assay for identification of artifact compounds. (AID 1845220). Further: nearly all actives have a fitted effect of over 60% in size.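 On activity change, negative = inhibition: series mostly up to about 54 µM; plate controls were DMSO vehicle for no effect and no enzyme for full effect.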 In a few lines:
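Compounds sat 15 min at room temperature with 10 uM luciferin and 10 uM ATP (pH 7.6 Tris acetate). Firefly luciferase (10 nM final) was then added, and luminescence was read 5 min later. Data normalized to no-enzyme and DMSO controls were Hill-fitted.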

Test [4] deals with Nanoluciferase (engineered Oplophorus gracilirostris luciferase). In words: Primary Nanoluciferase (NLuc) qHTS assay for identification of artifact compounds. (AID 1845222).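 Further: series mostly up to about 54 µM; 0% = DMSO and -100% = no enzyme.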 The method in brief:
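Luminescence from secreted NLuc (filtered, 1:55-diluted S16 cell medium) read 5 min after Nano-Glo substrate; compounds preincubated 15 min, RT. Hill fits of inhibition normalized to DMSO and no-enzyme.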

A short description of test [5]: Primary fluorescence-based thiol-reactive (MSTI) qHTS assay for identification of artifact compounds. (AID 1845221). Further: nearly all actives have a fitted effect of over 65% in size. Further: potency means the concentration at half of the fitted maximal effect.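 On activity change, negative = thiol reactive: series mostly up to about 54 µM; thiol-reactive compounds lower the probe fluorescence signal.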 In a few lines:
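One-hour, room-temperature, dark incubation of compound with 4 uM MSTI in PBS (pH 7.4, 2% DMSO) precedes a fluorescence read at 525 nm excitation, 598 nm emission; Hill-equation fitting yields concentration-response values.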

The record followed here is PubChem BioAssay (NCATS).

Records with an inconclusive call do not appear. Some structures have more than one record in an assay (separate samples or runs), and their calls can disagree. The source made the active and inactive calls. The call rests on the fitted dose curve; in most records, active means well fitted curve in the direction sought with a large enough effect; inconclusive means small, poorly fitted or top-dose-only effect, or another doubt; inactive means no such curve, though single readings can be large; an effect the other way counts as inactive or inconclusive. *1 amine or outer side, *2 acyl side, *3 side chain or, on linkers, in order; H or OH if unused. Where a SMILES comes first, the peptide text is derived from it. Bridges are numbered along the chain shown (N, C = ends). [ ]: non-standard residue; d: D form. The star is where a group is joined. pTerphenylCO(4''-OnC5H11) = CCCCCOc1ccc(-c2ccc(-c3ccc(C(=O)*)cc3)cc2)cc1; Orn(4R-OH,5R-OH) = O=C([C@H](C[C@@H](O)[C@@H](O)N[*:3])N[*:1])[*:2]; hTyr(3S-OH,4S-OH) = N[C@H](C(=O)O)[C@H](O)[C@@H](O)c1ccc(O)cc1; Pro(3S-OH,4S-Me) = C[C@H]1CN[C@H](C(=O)O)[C@H]1O; Hyp = O=C(O)[CH]1C[CH](O)CN1; Phe(ol) = N[CH](CO)Cc1ccccc1; Iva = CC[C](C)(N)C(=O)O; Aib = CC(C)(N)C(=O)O

Chain of Phospholipid hydroperoxide glutathione peroxidase GPX4 (Homo sapiens) (P36969 whole entry, looked up): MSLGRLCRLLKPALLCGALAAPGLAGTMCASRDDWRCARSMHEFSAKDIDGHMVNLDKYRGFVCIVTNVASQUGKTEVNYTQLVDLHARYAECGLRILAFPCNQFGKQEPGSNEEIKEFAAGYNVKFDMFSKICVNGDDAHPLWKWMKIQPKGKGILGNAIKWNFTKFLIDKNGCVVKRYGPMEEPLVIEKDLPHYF

On to `CCOC(=O)COc1ccc2c(=O)cc(-c3ccccc3)oc2c1`, for which the Potency result in test [1] was “inactive”.

For the compound `C=C[C@@]1(C)CCC2C(=CCC3[C@]2(C)CCC[C@@]3(C)C(=O)O)C1` (some centres not stated), the Potency result in test [2], in test [3] and in test [4] was “inactive” in each case.

As for `COc1ccc(-c2c(C)nn3c(NCCN4CCOCC4)cc(C)nc23)cc1OC`, the Potency entry in test [2], in test [3] and in test [4] was “inactive” each time.

With `CC[C@H](C)/C=C(C)/C=C/C1=CC2=CC(=O)[C@]3(C)OC(=O)[C@@H](C(C)=O)[C@@H]3C2=CO1`, the Potency entry in test [2], in test [3] and in test [4] was “inactive” in each case.

Consider `CCCCc1cc2c(=O)c(C(=O)OC)c[nH]c2cc1OCc1ccccc1`, for which the Potency result in test [1] is “inactive”.

As for `CN1CCN(CCCN2c3ccccc3Sc3ccccc32)CC1`, the Potency result in test [1] was “inactive”.

Take `CCCCOC(=O)C(=O)Nc1cccc(-c2nn[nH]n2)c1`: in test [1], the Potency result was “inactive”.

As for `O=C(CCCN1CCC(n2c(=S)[nH]c3ccccc32)CC1)c1ccc(F)cc1`, the Potency in test [1] was 4.47 µM (active).

Regarding `CC1(C)S[C@@H]2[C@H](NC(=O)C(C(=O)Oc3ccc4c(c3)CCC4)c3ccccc3)C(=O)N2[C@H]1C(=O)O` (some centres not stated), the Potency in test [1] is 8.91 µM (active).

For `Clc1cccc(COc2cncc(N3CCNCC3)n2)c1`, the Potency entry in test [2], in test [3], in test [5] and in test [4] was “inactive” each time.

On to `COc1cc2c(cc1OC(C)C)[C@H](c1ccc(Cl)cc1)N(c1ccc(N(C)CC3CCC(N4CCN(C)C(=O)C4)CC3)cc1)C(=O)C2` (some centres not stated), for which the Potency result in test [2], in test [3] and in test [4] was “inactive” throughout.

Take `Cn1sc(=O)n(Cc2ccccc2)c1=O`: the Potency result in test [2] and in test [5] was “inactive” each time.

For the compound `CC/C(C)=C/C(=O)OC1C(OC2(C)CCC3C(C4C(C)CCC42)C3(C)C)OC(C)C(O)C1O` (configuration not stated), the Potency entry in test [2], in test [3] and in test [4] was “inactive” in each case.

Turning to `CC(=O)S[C@@H]1CC2=CC(=O)CC[C@]2(C)[C@H]2CC[C@@]3(C)[C@@H](CC[C@@]34CCC(=O)O4)[C@H]12`, in test [1], the Potency result is “inactive”.

With `CS(=O)(=O)c1ccc(Oc2cc(F)cc(C#N)c2)c2c1[C@H](O)C(F)(F)C2`, in test [1], the Potency entry is “inactive”.

In the case of `C=C1C(=O)O[C@@H]2/C=C(\C)CC/C=C(\C)CC[C@@H]12`, the Potency entry in test [2], in test [3], in test [5] and in test [4] was “inactive” throughout.

As for `Cc1cnn(-c2ccccc2)c1NC(=O)COCc1ccccc1`, the Potency entry in test [2], in test [3] and in test [4] was “inactive” in each case.

For `CCCn1cc2c(nc(NC(=O)Nc3ccc(OC)cc3)n3nc(-c4ccco4)nc23)n1`, the Potency result in test [2], in test [3] and in test [4] was “inactive” throughout.

Consider `COc1cc(CCc2cc(NC(=O)c3ccc(N4CC(C)NC(C)C4)cc3)n[nH]2)cc(OC)c1` (configuration not stated), for which the Potency result in test [1], in test [3] and in test [5] was “inactive” in each case.

Turning to `CS(=O)(=O)Nc1cc2occ(NC=O)c(=O)c2cc1Oc1ccccc1`, the Potency in test [1] is 18 µM (active) and inactive.

Turning to `C=C(C)C(=O)O[C@H]1/C(C=O)=C\CC/C(CO)=C/[C@H]2OC(=O)C(=C)[C@@H]2[C@@H]1OC`, the Potency result in test [2], in test [3] and in test [4] was “inactive” each time. Further, the Potency in test [5] is 3.69 µM (active).

For `CCCCCOc1ccc(-c2ccc(-c3ccc(C(=O)N[C@H]4C[C@@H](O)[C@@H](O)NC(=O)[C@@H]5[C@@H](O)[C@@H](C)CN5C(=O)[C@H]([C@@H](C)O)NC(=O)[C@H]([C@H](O)[C@@H](O)c5ccc(O)cc5)NC(=O)[C@@H]5C[C@@H](O)CN5C(=O)[C@H]([C@@H](C)O)NC4=O)cc3)cc2)cc1` ({pTerphenylCO(4''-OnC5H11)}-[Orn(4R-OH,5R-OH)]T[Hyp][hTyr(3S-OH,4S-OH)]T[Pro(3S-OH,4S-Me)]; lactam 1-C), the Potency entry in test [1], in test [3], in test [5] and in test [4] was “inactive” throughout.

As to `O=C(O)CSc1cc(NS(=O)(=O)c2ccc(Br)cc2)c2ccccc2c1O`, the Potency result in test [1] and in test [3] was “inactive” in each case. In test [5], the Potency was 0.474 µM (active).

`Cc1cc(OCCCS(C)(=O)=O)cc(C)c1-c1cccc(COc2ccc(C3=CC(=O)NS3=O)cc2)c1` (configuration not stated): the Potency entry in test [1], in test [3], in test [5] and in test [4] was “inactive” in each case.

`CCC1C(=O)N(C)c2cnc(Nc3ccc(C(=O)NC4CCN(C)CC4)cc3OC)nc2N1C1CCCC1` (configuration not stated): the Potency entry in test [1], in test [3], in test [5] and in test [4] was “inactive” throughout.

For the compound `CCNC(=O)N1CCCN(c2ccc(C(=O)NCCc3ccc(Cl)cc3Cl)cc2NC(=O)c2cccc(Cl)c2)CC1`, the Potency entry in test [1], in test [3], in test [5] and in test [4] was “inactive” throughout.

As for `O=C(c1ccc(F)cc1)N1CCCC(c2nc(-c3ccc(F)cc3)no2)C1` (configuration not stated), the Potency result in test [1], in test [3] and in test [5] was “inactive” in each case.

As for `Cc1cc(OCCCS(C)(=O)=O)cc(C)c1-c1cccc(COc2ccc3c(c2)OCC3CC(=O)O)c1` (configuration not stated), the Potency entry in test [1], in test [3] and in test [5] was “inactive” throughout.

With `CCC(C)(NC(=O)C(CCC(N)=O)NC(=O)C1CC(O)CN1C(=O)C(C)(C)NC(=O)C(C)(C)NC(=O)C(CC(C)C)NC(=O)CNC(=O)C(NC(=O)C(C)(C)NC(=O)C(C)(C)NC(=O)C(C)(C)NC(=O)C(Cc1ccccc1)NC(C)=O)C(C)C)C(=O)N1CC(O)CC1C(=O)NC(C)(C)C(=O)NC(CO)Cc1ccccc1` (configuration not stated) (Ac-F[Aib][Aib][Aib]VGL[Aib][Aib][Hyp]Q[Iva][Hyp][Aib][Phe(ol)]; configuration not given here), the activity change, negative = inhibition in test [1] is -5.56% [at 9.73 µM] (inactive); in test [3] it was -5.79% [at 11.6 µM] (inactive). In test [5], the activity change, negative = thiol reactive is 0.987% [at 11.5 µM] (inactive). Moreover, the activity, negative = inhibition in test [4] is -0.795% [at 11.6 µM] (inactive).

As to `COc1cc(F)c(F)c(Nc2ccc(I)cc2F)c1NS(=O)(=O)C1(CC(O)CO)CC1` (configuration not stated), the Potency result in test [1], in test [3], in test [5] and in test [4] was “inactive” in each case.

In the case of `Cn1cc(-c2cnn3c(N)c(Br)c([C@@H]4CCCNC4)nc23)cn1`, the Potency entry in test [1], in test [3], in test [5] and in test [4] was “inactive” in each case.

As for `CC(C)(C)c1ccc2c(c1)CC[C@H]2NC(=O)Nc1cccc2[nH]ncc12`, the Potency entry in test [1], in test [3], in test [5] and in test [4] was “inactive” throughout.

As to `C/C=C/C=C/C(=O)O[C@@H]1C=C2COC(=O)[C@]2(O)[C@@]2(C)CCCC(C)(C)[C@H]12`, the Potency result in test [1], in test [3], in test [5] and in test [4] was “inactive” each time.
